Bioassay records deposited in PubChem BioAssay by The Scripps Research Institute Molecular Screening Center.
Rows were chosen to be rich in hits. Some 3.5% of all compounds tested hit in one or more screens of this group.
GPR151 ag – activators of human GPR151. PathHunter beta-arrestin GPR151 cells, luminescence. activation, % at 11.2 µM. hit rate 1% among 650,000; in the data active = activation above about 4.9%;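 also: 0% = median of compound wells and 100% = cells with positive control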
TEAD-YAP block – TEAD-YAP interaction inhibition; HEK-TIYL cells, TEAD-Gal4/YAP UAS-luciferase luminescence; inhibition, % at 9.12 µM; hit rate 1.4% among 640,000; AID 1259422; in the data active = inhibition above about 32%;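 also: 0% = median of test compound wells and 100% = reference inhibitor wells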
FBW7 act – human FBW7 E3 ligase activation, primary screen; AlphaScreen FBW7–phospho-cyclin E peptide binding, activator screen; normalized activity (activation), % at 26.1 µM; hit rate 0.13% among 650,000; in the data active = normalized activity above about 1.9%;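 also: purified mutant Fbw7 with reduced substrate affinity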
MITF inh – inhibitors of human MITF; O75030; hit rate 0.91% among 650,000; inhibition, % at 2.6 µM; AID 1259374; AlphaScreen MITF homodimerization, bead proximity signal; in the data active = inhibition above about 50%;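 also: 0% = vehicle wells with protein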
GPR151 confirm – human GPR151 activation, confirmation screen; AID 1508609; shares compounds with GPR151 ag; activation, % at 11.2 µM; GPR151 PathHunter beta-arrestin cells, luminescence, 90 min; % of EA-reagent control over plate median; 6,700 tested, under 10 active;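 active = mean percent activation across replicates above the confirmation screen cutoff of 4.91%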
GPR119 counter – counter-screen for GPR151 activators: effect on human GPR119; shares compounds with GPR151 ag; hit rate 0.3% among 6,700; activation, % at 11.2 µM; AID 1508611; GPR119 PathHunter beta-arrestin cells, luminescence, 90 min; 0 = compound-well median, 100 = enzyme-acceptor control;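 active = mean percent activation in the counterscreen above 29.09%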;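 also: counterscreen on off-target GPR119 to flag nonselective hits from the GPR151 activator screen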
Target sequence (Q8TDV5 whole entry, looked up): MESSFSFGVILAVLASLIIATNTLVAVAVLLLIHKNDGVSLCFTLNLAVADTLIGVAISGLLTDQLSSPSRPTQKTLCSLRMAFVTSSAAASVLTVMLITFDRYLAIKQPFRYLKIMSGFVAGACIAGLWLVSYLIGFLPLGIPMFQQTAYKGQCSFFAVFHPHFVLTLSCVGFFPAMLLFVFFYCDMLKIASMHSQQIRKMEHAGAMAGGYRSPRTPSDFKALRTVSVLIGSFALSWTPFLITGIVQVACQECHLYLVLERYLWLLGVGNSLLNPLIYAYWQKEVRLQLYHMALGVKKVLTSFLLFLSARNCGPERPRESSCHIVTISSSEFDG
* = called active by the depositor; x = no result shown.

SMILES	GPR151 ag	TEAD-YAP block	FBW7 act	MITF inh	GPR151 confirm	GPR119 counter
Cc1ccc(-c2cc(C(F)(F)F)n3ncc(C(=O)OC(C)C)c3n2)cc1	5.4*	8.8	0.2	-5.3	0.5	12.9
COCc1cccc(NS(=O)(=O)c2cc([N+](=O)[O-])ccc2C)c1	1.4	-10.0	-0.2	-9.6	x	x
Cc1[nH]nc2c1C(c1cccs1)N(c1ccc(Br)cc1)C2=O (configuration not stated)	0.9	-7.2	0.8	8.7	x	x
Cc1ccc(NC(=O)c2c(O)c3cccc4c3n(c2=O)CCC4)cc1	1.9	-11.6	0.1	3.5	x	x
C=CCNS(=O)(=O)c1cc(C(=O)Nc2ccc(OCC)cc2)ccc1F	5.7*	26.4	0.0	6.6	-0.2	-1.1
O=C1NC(=S)S/C1=C\c1ccc(I)o1	-0.7	-0.6	-0.1	47.9	x	x
COC(=O)c1ccccc1NC(=O)Nc1ccc(Br)cc1Cl	5.9*	8.6	-0.1	-8.1	0.4	8.6
O=S(=O)(c1ccc(F)cc1)n1nc(C(F)(F)F)c2cnccc21	5.3*	6.1	0.2	2.1	0.5	2.4
COc1ccc(/C=C/C(=O)N2CCN(c3cccc(Cl)c3)CC2)c(OC)c1OC	-0.3	-1.4	-0.2	-4.7	x	x
CCCCCOc1ccc(NC(=O)C(=O)NC2CC2)cc1	-1.7	-8.7	0.0	-10.2	x	x
CCC(C)c1ccccc1NS(=O)(=O)Cc1ccccc1 (configuration not stated)	5.8*	5.0	0.0	-2.2	0.1	-8.2
O=C(Cc1ccc(F)cc1)Nc1ccc(S(=O)(=O)Nc2ncccn2)cc1	0.1	2.8	0.0	-10.2	x	x
COc1ccc(CN(C)CCN(C)C)c(OC)c1C	6.6*	4.2	0.0	9.3	0.6	-0.4
CCOC(=O)C1=CN(C(C)C)C=C(C(=O)OCC)C1c1ccc(OC)cc1OC	5.4*	-1.2	0.5	-13.5	-1.3	1.7
NNC(=O)/C(=C/c1ccc2c(c1)OCO2)NC(=O)c1ccccc1Cl	0.8	-1.8	0.0	6.0	x	x
COc1ccc(O)c(/C=N/N=C2/C(=O)Nc3ccccc32)c1	6.6*	8.9	0.0	15.4	-0.3	-5.3
CC/C=C\C/C=C\C/C=C\C/C=C\C=C\C(O)C/C=C\CCC(=O)O (configuration not stated)	-2.8	x	x	0.6	x	x
CC(=O)Nc1ccc(CN2CCCC(C(=O)Nc3ccc(-c4ccn[nH]4)cc3)C2)cc1 (configuration not stated)	0.3	-6.1	0.0	3.7	x	x
O=C(OCN1C(=O)c2ccccc2C1=O)C1CCCCC1	6.1*	4.7	0.1	10.1	-1.2	-6.5
CC(=O)N(Cc1cccnc1)Cc1cc2ccccc2[nH]c1=O	-0.3	-2.1	-0.2	-15.1	x	x
COCCNC(=O)C(=O)NC(C)c1ccccc1 (configuration not stated)	2.4	-10.3	-0.1	-1.2	x	x
c1ccc(OCCNc2ncnc3nc(Nc4cnccn4)[nH]c23)cc1	5.7*	4.2	0.0	4.1	-1.5	-2.1
COc1ccc(-c2nnc(NC(=O)c3ccccc3C)s2)c(OC)c1	5.8*	0.7	0.0	7.1	1.1	-0.1
C[C@@H](OCc1ccccc1)[C@@H]1NC(=O)[C@H]2CN(C(=O)c3cc(F)ccc3F)CCN2C1=O	8.9*	-5.0	0.1	-7.2	0.7	15.5
CCCCNC(=O)CC(CC)NS(=O)(=O)c1ccc(OC)cc1 (configuration not stated)	-0.4	3.8	-0.1	0.3	x	x
SMILES	GPR151 ag	TEAD-YAP block	FBW7 act	MITF inh	GPR151 confirm	GPR119 counter
CC(C)N(CCNC(=O)c1ccc2nc(Nc3ccnn3C)sc2c1)C(C)C	6.8*	-10.7	-0.1	-1.4	-0.8	-15.8
C/C(=N\Nc1ccccc1)c1no[n+]([O-])c1C	6.1*	-6.2	0.0	-0.5	-1.3	-6.7
FC(F)(F)c1ccc(-c2cnnc(N3CCSCC3)n2)cc1	1.9	-0.9	0.0	-4.5	x	x
CCCCCOc1ccc(C(=O)Nc2cc(C)on2)cc1	-1.8	-13.6	-0.1	6.0	x	x
O=C(NC1CC2CCCC(C1)N2CC(=O)N1CCCc2ccccc21)C1CCCCC1 (configuration not stated)	8.7*	7.4	0.4	14.6	0.3	5.7
O=c1c2sc(=S)n(-c3ccccc3)c2nc(SCc2cc(=O)n3cc(Cl)ccc3n2)n1-c1ccccc1	0.2	-2.5	0.0	4.4	x	x
O=c1c2ncccc2n(Cc2ccccc2Cl)c(=O)n1Cc1ccc2c(c1)OCO2	1.2	-2.6	-0.1	2.9	x	x
OC(CNC1CCCC1)COCc1ccccc1Cl (configuration not stated)	0.3	5.3	-0.1	26.1	x	x
CC1(C)CC(NC(=S)Nc2ccccc2F)CC(C)(C)N1	8.3*	-2.2	-0.1	10.1	-0.9	-6.4
